We go through 40 compounds from the supplement of paper PMC12024424.

Structures can show the parent of a compound that is named as a salt.

For this assay, the system named is Staphylococcus aureus Sa2 (MRSA, cystic fibrosis isolate). The experiment in a line: growth reduction vs untreated control (OD550); higher = stronger antibacterial activity. As to conditions: 0.1 mM; 24 h. The method, then:
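Single-dose screen of the MedChem Express Drug Repurposing Library (0.1 mM, 1% DMSO) against planktonic MRSA S. aureus Sa2 (CF isolate) in TSB in 96-well plates, 37 °C aerobic, 24 h. Assays were run in triplicate and repeated twice.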
For the compound `OC1(c2ccc(Cl)c(C(F)(F)F)c2)CCN(CCCC(c2ccc(F)cc2)c2ccc(F)cc2)CC1` [Penfluridol], the growth reduction amounted to 100%.

On to `CCCCc1nc(-c2ccc(OCCCN(CC)CC)cc2)cn1-c1ccc(Oc2ccc(Cl)cc2)cc1` [Azeliragon], for which the growth reduction was 100%.

Compound `Cc1ccc(NC(=O)C2(c3ccc4c(c3)OC(F)(F)O4)CC2)nc1-c1cccc(C(=O)O)c1` [Lumacaftor] yielded a growth reduction of 92.9%.

`Oc1c(I)cc(Cl)c2cccnc12` [Clioquinol] came in with a growth reduction of 100%.

`O=C(OCC(O)CO)c1ccccc1Nc1ccnc2cc(Cl)ccc12` (stereo not given) [Glafenine] had a growth reduction of 100%.

`CC(C)(C)[C@@H]1NC(=O)O[C@@H]2CCC[C@H]2OC/C=C/C(F)(F)c2nc3ccccc3nc2O[C@@H]2C[C@@H](C(=O)N[C@]3(C(=O)NS(=O)(=O)C4(C)CC4)C[C@H]3C(F)F)N(C2)C1=O` [Glecaprevir] gave a growth reduction of 100%.

In the case of `CC(C)(C)C#Cc1cc(N(C(=O)[C@H]2CC[C@H](C)CC2)[C@H]2CC[C@H](O)CC2)c(C(=O)O)s1` [Lomibuvir], the growth reduction is 91.1%.

In turn, `O=C(Nc1ccccc1)c1ccccc1O` [Salicylanilide] had a growth reduction of 91.4%.

With `Oc1c(Cl)cc(Cl)cc1Sc1cc(Cl)cc(Cl)c1O` [Bithionol], the growth reduction was found to be 99.2%.

In turn, `CN(C)C(=O)/C=C/CNCCOc1ccc(/C(=C(/CC(F)(F)F)c2ccccc2)c2ccc3[nH]nc(F)c3c2)cn1` registered a growth reduction of 100%.

`Cc1ccc2c(=O)c3cccc(CC(=O)O)c3oc2c1C` [Vadimezan] had a growth reduction of 100%.

In turn, `COc1cc(C)c2c(Oc3cccc(C(F)(F)F)c3)c(OC)cc(NC(C)CCCN)c2n1` (stereo not given) [Tafenoquine (Succinate)] returned a growth reduction of 100%.

As to `Cc1ncc(NC(=O)c2ccc(CN3CCN(C)CC3)c(C(F)(F)F)c2)cc1Nc1nccc(-c2cccnc2)n1` [Flumatinib], the growth reduction turned out to be 100%.

In the case of `CC(C)/N=c1\cc2n(-c3ccc(Cl)cc3)c3ccccc3nc-2cc1Nc1ccc(Cl)cc1` [Clofazimine], the growth reduction turned out to be 100%.

Turning to `C=C1CC[C@H](O)C/C1=C/C=C1\CCC[C@]2(C)[C@@H]([C@H](C)/C=C/[C@H](C)C(C)C)CC[C@@H]12` [Vitamin D2], the growth reduction was 100%.

On to `O=C(O)Cc1ccc(Cc2cc(-c3cccc(Cl)c3)nc(C(F)(F)F)c2)cc1`, for which the growth reduction was 100%.

For `CC/C(=C(\c1ccccc1)c1ccc(OCCN(C)C)cc1)c1ccccc1` [Tamoxifen], the growth reduction came to 100%.

Turning to `C=CC(=O)Nc1cc(Nc2nccc(-c3cn(C4CC4)c4ccccc34)n2)c(OC)cc1N(C)CCN(C)C` [Almonertinib], the growth reduction is 100%.

Consider `CC/C(=C(/c1ccc(/C=C/C(=O)O)cc1)c1ccc2[nH]ncc2c1)c1ccc(F)cc1Cl` [Brilanestrant], for which the growth reduction was determined as 96.6%.

`Cn1cnc([N+](=O)[O-])c1C[N+](C)(C)C/C=C/C(=O)Nc1cc2c(Nc3ccc(Cl)c(Br)c3)ncnc2cn1` [Tarloxotinib (bromide)] had a growth reduction of 99.6%.

With `CC1CS(=O)(=O)CCN1/N=C/c1ccc([N+](=O)[O-])o1` (stereo not given) [Nifurtimox], the growth reduction was 100%.

On to `CC/C(=C(\c1ccccc1)c1ccc(OCCN(C)C)cc1)c1ccccc1` [Tamoxifen (Citrate)], for which the growth reduction is 100%.

The compound `C=CC(=O)N1CC[C@@H](Oc2nc(Nc3ccc(N4CCC(N5CCN(C)CC5)CC4)cc3)c(C(N)=O)nc2CC)C1` [Naquotinib (mesylate)] displayed a growth reduction of 99.6%.

As to `Cc1cc([C@H](C)Nc2nccc(N3C(=O)OC[C@@H]3[C@@H](C)F)n2)ncc1-c1ccnc(C(F)(F)F)c1`, the growth reduction was 100%.

`COc1ccc2c(c1OCc1ccccc1)C[C@@H](C(=O)O)N(C(=O)C(c1ccccc1)c1ccccc1)C2` [Olodanrigan] displayed a growth reduction of 95.1%.

Turning to `OCCN1CCN(CC/C=C2/c3ccccc3Sc3ccc(C(F)(F)F)cc32)CC1` [Flupentixol dihydrochloride], the growth reduction was determined as 100%.

Compound `Cn1ncc(Cl)c1-c1cc(C(=O)N[C@H](CN)Cc2cccc(F)c2)sc1Cl` [Afuresertib] had a growth reduction of 100%.

Compound `CCCCCCCCCCCCN1CCCCCC1=O` [Laurocapram] gave a growth reduction of 100%.

As to `COc1ccc(C(=O)NC2(C(=O)O)Cc3ccccc3C2)cc1OCCc1cccc(C)c1`, the growth reduction turned out to be 90.3%.

Consider `Cc1cc(-c2nc(CN3CCNCC3)no2)cc2c1C(=O)N(Cc1ccc(OC(F)(F)F)cc1)C2`, for which the growth reduction worked out at 100%.

With `CCOC(=O)Nc1ccc(NCc2ccc(F)cc2)nc1N` [Flupirtine (Maleate)], the growth reduction is 100%.

`O=C(NC[C@H]1CN(c2ccc(N3CCOCC3=O)cc2)C(=O)O1)c1ccc(Cl)s1` [Rivaroxaban] gave a growth reduction of 100%.

`Cc1cc2c(cc1CC(=O)c1sccc1S(=O)(=O)Nc1onc(C)c1Cl)OCO2` [Sitaxsentan (sodium)] registered a growth reduction of 98%.

In turn, `C=CC[C@@H]1/C=C(\C)C[C@H](C)C[C@H](OC)[C@H]2O[C@@](O)(C(=O)C(=O)N3CCCC[C@H]3C(=O)O[C@H](/C(C)=C/[C@@H]3CC[C@@H](O)[C@H](OC)C3)[C@H](C)[C@@H](O)CC1=O)[C@H](C)C[C@@H]2OC` [Tacrolimus (monohydrate)] registered a growth reduction of 100%.

Take `N=C(N)c1ccc(OCCCCCOc2ccc(C(=N)N)cc2)cc1` [Pentamidine (isethionate)]: the growth reduction was found to be 100%.

The compound `CCCCN(CCCC)CCC(O)c1cc2c(Cl)cc(Cl)cc2c2cc(C(F)(F)F)ccc12` (stereo not given) [Halofantrine hydrochloride] showed a growth reduction of 100%.

`CC(C)Nc1nc2cc(Cl)c(Cl)cc2n1[C@H]1O[C@@H](CO)[C@H](O)[C@@H]1O` [Maribavir]: the growth reduction worked out at 92.7%.

As to `CC(=O)Oc1cccc2c1C(=O)c1c(OC(C)=O)cc(C(=O)O)cc1C2=O` [Diacerein], the growth reduction is 93.4%.

Compound `Cc1ccc(C#Cc2ccc(S(=O)(=O)N[C@H](Cc3c[nH]c4ccccc34)C(=O)O)s2)cc1` came in with a growth reduction of 98.4%.

On to `Cc1ccc(-c2c(C(=O)CCl)n(CCCO)c3ncnc(N)c23)cc1`, for which the growth reduction stood at 99.8%.
